Assay outcomes: PubChem, several laboratories
HSF-1 act: increases HSF-1 driven luciferase reporter signal; 300,000 compounds, 1.7% hits; activation, % at 9 µM; NIH3T3-HGL HSF-1 luciferase reporter, MG132, 8 h; 100% = twice DMSO control signal;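 active means mean replicate activation of at least 50% with a set share of replicates each reaching 50%; inconclusive means only one of those two conditions met; inactive means mean below 50% and too few replicates reaching it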;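 further: 0% = median of the neutral control wells and 100% = twice that signal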
SMARCA2 activ: SMARCA2 function activation, primary screen. 370,000 compounds, 1% hits. MG213 cells, MMTV-luciferase reporter, dexamethasone, overnight. activation, % at 9.1 µM; in the data active means activation above about 7.8%;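 further: 0% = vehicle wells and 100% = reference activator wells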
esBAF inh: blocks esBAF chromatin remodeling in mouse ES cells | Bmi1-luciferase knock-in reporter, 24 h; 100% = twice the neutral-well signal | reporter increase, % at 12.5 µM | 350,000 compounds, 2% hits; in the data active means activation above about 40%; inconclusive means no clear call, values can overlap the other calls;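 further: 0% = median of the plate's neutral control wells and 100% = double that signal; a rise in the Bmi1 reporter signal indicates esBAF inhibition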
HSF1 inh: HSF1 inhibition; NIH3T3-HGL HSE-luciferase, MG132-induced, luminescence 8 h; active compounds read low; activity change, negative = inhibition, % at 7.5 µM (by protocol); 300,000 compounds, 0.77% hits;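 active means more than half of replicate wells show activity change below -50%, luminescence cut by over half; inconclusive means some wells, but at most half, below -50%; inactive means no replicate well below -50%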;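 further: luciferase reports HSF-1 transcriptional activity via heat shock element; 0% = median of DMSO wells and -100% = zero luminescence signal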
Wnt bcat act: Wnt/beta-catenin pathway activation. 300,000 compounds, 1.2% hits. Wnt/beta-catenin reporter cell assay, activator, plate reader. AID 743398. activation, % at 9.35 µM; in the data active means activation above about 30%, passing the limit was not always enough; inconclusive means no clear call, values can overlap the other calls;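 further: 0% = neutral control wells and 100% = positive control wells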
MITF TRPM1 HTS: MITF TRPM1 promoter activation in melanoma cells; SK-MEL-5 TRPM1-promoter luciferase, 24 h; % of positive control, neutral wells = 0; activation, % at 12.5 µM; 300,000 compounds, 0.75% hits; AID 588334;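 active means mean activation of at least 80% with every replicate also reaching 80%; inconclusive means mean reaches 80% but some replicate falls short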;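 further: 0% = neutral control wells and 100% = parthenolide positive control wells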
An asterisk follows results filed as active. In the library only some 4.3% were active in any assay of this set; here they are far more common.

How did COc1ccccc1OCCCOc1ccc(C)cc1Br do in these assays?
HSF-1 act: 57*; SMARCA2 activ: 5; HSF1 inh: 35; MITF TRPM1 HTS: inconclusive

Results for Cc1ccc(S(=O)(=O)N2C[C@H](O)COC[C@H]3O[C@H](CC(=O)NCc4ccc5c(c4)OCO5)CC[C@@H]32)cc1 ?
esBAF inh: -3

What do the screens show for `CC(C)(C)NC(=O)COC(=O)c1ccccc1OCC(=O)Nc1ccc(Br)cc1`?
HSF-1 act: 69*; SMARCA2 activ: 1; HSF1 inh: 40; Wnt bcat act: 10; MITF TRPM1 HTS: 38

What do the screens show for `O=C(c1cccc(-c2nnc(-c3ccccc3)o2)c1)N1CCCCC1`?
HSF-1 act: 57*; SMARCA2 activ: 4; esBAF inh: 72*; HSF1 inh: 40; MITF TRPM1 HTS: 51

Results for COC(=O)c1ccc(Sc2nnnn2-c2ccccc2)c([N+](=O)[O-])c1 ?
HSF-1 act: 14; SMARCA2 activ: -3; esBAF inh: 46*; HSF1 inh: 2; Wnt bcat act: -16; MITF TRPM1 HTS: -52

What do the screens show for `O=C(CCl)Nc1sccc1C(=O)c1ccccc1`?
HSF-1 act: 61*; SMARCA2 activ: -3; esBAF inh: -8; HSF1 inh: 43; Wnt bcat act: 3

What do the screens show for `Cc1ccc(NC2=C/C(=N\S(=O)(=O)c3cccs3)c3ccccc3C2=O)c(C)c1`?
HSF-1 act: -95; HSF1 inh: -95*; MITF TRPM1 HTS: -105

How did CC12CC(c3ccccc3O1)C(C(=O)NCc1ccccc1)C(=O)N2 (stereo not given) do in these assays?
HSF-1 act: -76; SMARCA2 activ: -3; esBAF inh: -1; HSF1 inh: -71*; MITF TRPM1 HTS: -4

How did COCCCNC(=O)CCn1c(=O)c2ccccc2n(CC(=O)Nc2cc(Cl)ccc2C)c1=O do in these assays?
HSF-1 act: 83*; SMARCA2 activ: 3; esBAF inh: -5; HSF1 inh: 45; Wnt bcat act: -3; MITF TRPM1 HTS: -1

Results for c1ccc(OCCNc2ccn3nc(-c4ccccc4)cc3n2)cc1 ?
SMARCA2 activ: -2; esBAF inh: 53*; Wnt bcat act: 16

What do the screens show for `O=C(Nc1ccc(N2CCCCC2)cc1)c1ccc(F)cc1F`?
HSF-1 act: 39; SMARCA2 activ: 1; esBAF inh: -29; HSF1 inh: 16; Wnt bcat act: 44*; MITF TRPM1 HTS: 22

Results for Cc1ccc(C2=NNC(C(O)C(O)C(O)C(C)O)S2)cc1 (stereo not given) ?
HSF-1 act: 75*; SMARCA2 activ: 7; HSF1 inh: 38; Wnt bcat act: 20; MITF TRPM1 HTS: 16

What do the screens show for `Cc1cccc(OCC(=O)N/N=C/C=C/c2ccco2)c1`?
HSF-1 act: 17; SMARCA2 activ: 4; HSF1 inh: 21; Wnt bcat act: 3; MITF TRPM1 HTS: 8

Results for Cc1ccc(NC2=CC(=O)C(=O)c3ccccc32)cc1 ?
HSF-1 act: 80*; SMARCA2 activ: -1; esBAF inh: 40; HSF1 inh: 68; Wnt bcat act: 73*; MITF TRPM1 HTS: -94

How did CCOC(=O)c1ccc2[nH]c3c(c2c1)CCCC3O (stereo not given) do in these assays?
HSF-1 act: 20; SMARCA2 activ: 0; HSF1 inh: 10; Wnt bcat act: 1; MITF TRPM1 HTS: 24

Results for CCCC(CCC)C(=O)Nc1ccc2c(c1)N(C(=O)CCN1CCN(C)CC1)c1ccccc1CC2 ?
HSF-1 act: -68; SMARCA2 activ: -2; HSF1 inh: -63*; Wnt bcat act: 0; MITF TRPM1 HTS: 2

Results for Cc1cc(Cl)ccc1OCC(=O)Nc1nc(-c2cccnc2)cs1 ?
HSF-1 act: -70; SMARCA2 activ: -1; HSF1 inh: -60*; Wnt bcat act: 0; MITF TRPM1 HTS: -3

Results for O=C(Nc1ccc(F)cc1)N1CCOCC1 ?
HSF-1 act: -64; SMARCA2 activ: -1; HSF1 inh: -53*; MITF TRPM1 HTS: 2

What do the screens show for `CCC(=O)Nc1c(S(=O)(=O)c2ccc(C)cc2)c2nc3ccccc3nc2n1C(C)c1ccccc1` (stereo not given)?
HSF-1 act: 12; SMARCA2 activ: -2; HSF1 inh: 0; Wnt bcat act: -1; MITF TRPM1 HTS: -3

Results for CN(C)c1ccc(/C=N/NC(=O)CCCO)cc1 ?
HSF-1 act: -7; SMARCA2 activ: 2; HSF1 inh: -2; Wnt bcat act: 4; MITF TRPM1 HTS: 4

How did COCCNC(=O)c1ccc2c3n(nc2c1)-c1ccccc1CO3 do in these assays?
HSF-1 act: 0; SMARCA2 activ: 7; esBAF inh: 53*; HSF1 inh: 6; Wnt bcat act: 13; MITF TRPM1 HTS: 73

Results for O=C(Nc1ccc2c(c1)OCO2)N1CCN(c2ccccc2)CC1 ?
HSF-1 act: 1; SMARCA2 activ: 1; esBAF inh: 15; HSF1 inh: -5; Wnt bcat act: 2; MITF TRPM1 HTS: -3

Results for COc1ccccc1/C=C/C(=O)Oc1cccc2cccnc12 ?
HSF-1 act: 20; SMARCA2 activ: -1; HSF1 inh: 11; Wnt bcat act: 62*; MITF TRPM1 HTS: 14

What do the screens show for `CCOC(=O)N1CCN(C(=O)c2cc(-c3ccc(OCC)cc3)nc3ccccc23)CC1`?
HSF-1 act: 79*; SMARCA2 activ: 0; esBAF inh: 21; HSF1 inh: 34; MITF TRPM1 HTS: 9

How did COC(=O)C[C@@H]1CC[C@H]2[C@H](COc3ccc(NC(=O)Cc4cccs4)cc3C(=O)N2C)O1 do in these assays?
esBAF inh: -1

How did O=c1c2ccccc2oc2cc(-c3ccc(CN4CCOCC4)cc3)ccc12 do in these assays?
SMARCA2 activ: 5; esBAF inh: 77*; Wnt bcat act: inconclusive; MITF TRPM1 HTS: inconclusive

How did CC(C)CCn1c(N)c(S(=O)(=O)c2cccs2)c2nc3ccccc3nc21 do in these assays?
HSF-1 act: 104*; SMARCA2 activ: -1; esBAF inh: 3; HSF1 inh: 54; Wnt bcat act: -4; MITF TRPM1 HTS: 11

How did CCc1cccc(NS(=O)(=O)c2ccc3c(c2)NC(=O)C(C)S3)c1 (stereo not given) do in these assays?
HSF-1 act: 77*; SMARCA2 activ: -4; esBAF inh: -6; HSF1 inh: 35; Wnt bcat act: -5; MITF TRPM1 HTS: -8

How did Cc1cccc(OCC(=O)Nc2cc(C)c(C)cc2O)c1 do in these assays?
HSF-1 act: 12; SMARCA2 activ: 3; esBAF inh: 25; HSF1 inh: 5; Wnt bcat act: 0; MITF TRPM1 HTS: 10

Results for COCC(=O)Nc1ccc2c(c1)C(=O)N(C)C[C@H](OC)[C@H](C)CN(C(=O)NC(C)C)[C@H](C)CO2 ?
esBAF inh: -5

What do the screens show for `Cc1ccc2nc(C(F)(F)F)c(C#N)c(N)c2c1`?
HSF-1 act: -12; SMARCA2 activ: 0; esBAF inh: -14; HSF1 inh: -14; Wnt bcat act: -1; MITF TRPM1 HTS: -26
